An excerpt weighted towards active compounds, which were near 3.9% of everything screened.
VDR inh = inhibitors of human vitamin D receptor; AID 504847; 400,000 compounds, 0.93% hits; Potency, µM, hits mostly inhibitors; P11473; VDR-SRC2-3 peptide fluorescence polarization, 2 h
Target sequence (P11473 whole entry, looked up): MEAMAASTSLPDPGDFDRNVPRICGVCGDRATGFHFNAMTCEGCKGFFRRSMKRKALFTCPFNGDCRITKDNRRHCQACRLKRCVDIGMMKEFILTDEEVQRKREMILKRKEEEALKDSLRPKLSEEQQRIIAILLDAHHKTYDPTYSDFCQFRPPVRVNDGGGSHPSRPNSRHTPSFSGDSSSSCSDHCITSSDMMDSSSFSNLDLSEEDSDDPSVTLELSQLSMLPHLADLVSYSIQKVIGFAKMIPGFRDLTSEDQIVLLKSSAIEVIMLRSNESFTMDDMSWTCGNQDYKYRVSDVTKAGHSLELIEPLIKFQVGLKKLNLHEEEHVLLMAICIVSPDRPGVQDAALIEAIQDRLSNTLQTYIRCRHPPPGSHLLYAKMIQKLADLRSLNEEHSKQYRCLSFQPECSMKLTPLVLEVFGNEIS
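Inhibition of the VDR/SRC2-3 peptide interaction is quantified by fluorescence polarization. Compounds (23 nl, pintool) incubate with the reagents for 2 hours at ambient room temperature.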
BRCA1 expr act = BRCA1 expression activation; MCF7-BRCA1-FFLuc reporter, luminescence, 48 h; response scale: scaled: vehicle 0%, 10 µM genistein 100%; 380,000 compounds, 1.1% hits; AID 624202; Potency, µM (titrated, usually from 46.1 µM), hits mostly activators; also: nearly all actives have a fitted effect of over 80% in size
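Luminescence from a BRCA1-driven firefly luciferase in MCF7 cells was read after 48 h compound exposure at 37 C. Data normalized against DMSO and a 10microM genistein activation control, then curve-fitted across the titration.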
Tb PFK block = inhibitors of T. brucei phosphofructokinase | Potency, µM (highest dose often 57.5 µM), actives largely listed as inhibitors | O15648 | T. brucei PFK, ADP-Glo luminescence | 330,000 compounds, 0.17% hits; also: nearly all actives have a fitted effect of over 60% in size
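Compounds were pin-transferred as a titration series up to 57 uM into substrate buffer (0.5 mM F6P, 0.1 mM ATP, pH 8.0), then 1.25 nM PFK was added and reactions ran 45 min before ADP-Glo detection.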
PLK1 PBD inh = blocks phosphopeptide binding to human PLK1 polo-box domain. P53350. Plk1 PBD binding of FITC phosphopeptide, fluorescence polarization. Potency, µM, usual class: inhibitors. 360,000 compounds, 2.8% hits; also: series mostly up to about 57 µM; nearly all actives have a fitted effect of over 65% in size
Hits are given with their value; – = inactive; ? = inconclusive; · = no result shown; ! = not confirmed by another sample. Calls follow the shape of the dose curve; as a rule, active = well fitted curve in the direction sought with a large enough effect; inconclusive = small, poorly fitted or top-dose-only effect, or another doubt; inactive = no such curve, though single readings can be large; an effect the other way counts as inactive or inconclusive.

SMILES	VDR inh	BRCA1 expr act	Tb PFK block	PLK1 PBD inh
COc1cc(/C=N/NC(=O)c2cccc(C)c2)ccc1OCC(=O)Nc1ccccc1	–	–	·	–
CN(C)C(=O)c1ccc(-c2ccc3ncnc(Nc4ccccc4)c3c2)cc1	–	·	·	·
Cc1ccc(-n2nc(CO)c(C(=O)NCCCc3ccccc3)n2)cc1	–	·	·	·
CN(C)c1nc(N)c(C#N)c(C#N)c1C#N	–	–	·	27µM
CCC(=O)N1c2ccccc2CC1C(=O)NCCN1CCN(c2cccc(C)c2C)CC1 (stereo not given)	–	·	·	·
COCCCNC(=O)C1Cc2cc(S(=O)(=O)N3CCCC3)ccc2N1C(C)=O (stereo not given)	?	–	–	21µM
COc1ccc2nc(/C=N/NC(=O)CCNC(=O)OC(C)(C)C)ccc2c1	–	6.31µM	–	–
O=C(CCN1CCOCC1)c1ccccc1	–	–	–	?
CN(Cc1c(C(=O)N/N=C/c2ccccc2)nnn1-c1nonc1N)C1CCCCC1	?	–	–	29.9µM
CNc1ccnc(-c2ccccc2C(F)(F)F)n1	–	·	·	·
O=C(CSc1nc2ccccc2c(=O)n1NC(=O)c1ccccc1)c1ccc(Cl)cc1	–	14.1µM	–	–
CC1=NOC(=O)/C1=C\c1ccc2c(c1)OCO2	89µM	–	–	2.4µM
COc1ccc(CCCC(=O)Nc2ccc(F)cc2)cc1	–	–	–	21µM
CCOc1ccc(-c2cnc3cccnn23)cc1	·	7.08µM	·	–
CC(=O)[C@H]1CC[C@@H]2[C@H]3CC=C4C[C@@H](O)CC[C@]4(C)[C@H]3CC[C@]12C	–	·	·	·
O=C(NCc1ccccc1F)C12CC3CC(CC(C3)C1)C2	–	–	·	–
COc1cccc(/C=C2/SC(=S)N(CCC(=O)N3CCOCC3)C2=O)c1	–	–	–	30µM
O=C(O)Cn1cc(/C=C2/SC(=O)N(CC(=O)N3CCCCCC3)C2=O)c2ccccc21	?	–	–	26.7µM
O=C(O)CCN1C(=O)/C(=C\c2cccc(OCc3ccccc3)c2)SC1=S	?	–	–	19µM
Cc1cccc(-c2nc(N)nc(N)n2)c1	–	?	–	–
CCOc1ccc(NS(=O)(=O)c2c(C)nc3sccn3c2=O)cc1	–	–	–	–
O=C1C=CC(=O)N1CCCCCCCCCCN1C(=O)C=CC1=O	16µM	–	·	1.2µM
CCc1ccc(NC(=O)C(=S)NC2CCCCC2)cc1	–	2µM	–	–
CN(Cc1ccco1)S(=O)(=O)c1ccc(CN2C(=O)c3cccnc3C2=O)s1	–	–	–	27µM
Cc1nc(NC(=O)c2ccccc2)sc1Cc1ccc2c(c1)OCO2	–	–	–	–
SMILES	VDR inh	BRCA1 expr act	Tb PFK block	PLK1 PBD inh
CC(=O)Oc1ccccc1C(=O)C=Cc1cccc([N+](=O)[O-])c1	22µM	–	·	?
Cn1c(SCc2ccccc2)nnc1-c1c[nH]c2ccccc12	–	11.2µM	–	–
CC(=O)N1N=C(c2ccc(C)cc2)OC1c1ccc(C(C)C)cc1 (stereo not given)	–	7.9µM	–	–
CCCCN1C(=O)/C(=C(/C#N)C(=O)N2CCCC2)c2ccccc21	45µM	–	–	–
C=CCn1ccc2c([N+](=O)[O-])cccc2c1=O	–	–	–	–
Cc1cc(C)c(C(=O)c2cccs2)c(C)c1	–	–	·	–
Cc1ccc2c(CN3CCN(c4ccc(Cl)c(Cl)c4)CC3)cc(=O)oc2c1	·	–	·	–
NS(=O)(=O)c1ccc(N/C=C\C(=O)c2ccc(F)cc2)cc1	–	1µM	–	–
COc1ccc(-n2c(C)cc(/C=C3\C(=O)NN(c4ccccc4)C3=O)c2C)cc1	–	–	–	–
COC(=O)C[C@@H]1C=C[C@@H](NC(=O)CN(C)C)[C@@H](CO)O1	·	·	·	–
Cc1ccc(C(=O)N/N=C/C2=Cc3ccccc3OC2C)cc1 (stereo not given)	–	–	–	–
Cc1cccc(CS(=O)(=O)c2ncc(Cl)c(C(=O)NCc3ccc4c(c3)OCO4)n2)c1	?	–	–	?
O=C(CNC(=O)c1[nH]cnc1C(=O)NC(c1ccccc1)c1ccccc1)OCc1ccccc1	–	–	–	23.8µM
CCN(CC)c1cccc(OC2=NS(=O)(=O)c3ccccc32)c1	–	–	–	3.4µM
CCCC(=O)Nc1cccc(-c2cn3c(C)csc3n2)c1	–	·	·	·
CC1=NN(c2ccccc2)C(=O)/C1=C\c1sccc1C	?	–	?	11µM
O=C(/C=C/c1cccs1)c1ccc(Br)cc1	50µM	–	–	–
COc1cccc(CN(C)C(=O)CN2C(=O)NC(c3ccccc3)(c3ccccc3)C2=O)c1OC	–	–	–	–
CCNC(=O)c1sc(=S)n(-c2ccc(C)cc2)c1N	–	–	–	?
COc1cc(CN2CCc3c([nH]c4ccccc34)C2)cc(OC)c1	50µM	–	–	8.4µM
O=C(N/N=C/C=C/c1ccco1)/C(=C/c1ccccc1)NC(=O)c1ccccc1	?	–	–	30µM
Nc1nonc1-n1nnc(C(=O)N/N=C/c2cccc(Cl)c2)c1CN1CCCC1	–	–	·	29.9µM
O=C(O)Cn1cc(C(=S)N2CCOCC2)c2ccccc21	?	–	–	23.8µM
Cc1cccc(C)c1NC(=O)Cn1nnc(C(=O)NCc2ccc(F)cc2)c1N	–	·	·	·
CC(=O)Nc1ccc(OCc2cccc([N+](=O)[O-])c2)cc1	–	?	–	–
SMILES	VDR inh	BRCA1 expr act	Tb PFK block	PLK1 PBD inh
CC1CC(C)CN(CC(=O)Nc2ccc3c(c2)OCCO3)C1 (stereo not given)	–	12.6µM	–	–
O=C(NCc1cccnc1)/C(=C/c1ccc(-c2cccc(Cl)c2)o1)S(=O)(=O)c1ccccc1	?	–	–	–
CC(=O)Oc1ccc(N(C(C)=O)S(=O)(=O)c2ccc(C)cc2C)c2ccccc12	–	–	–	–
CN(C)c1nc(N)c2ncc(=S)[nH]c2n1	–	–	–	4.7µM
CCn1c(C)cc(/C=C2/SC(=S)N(CC(=O)O)C2=O)c1C	–	–	–	–
O=C(CNC(=O)c1ccc(Cl)cc1)OC1CCOC1=O (stereo not given)	–	–	–	24µM
COc1ccc2c(c1)Cc1sc(NC(=O)c3ccccc3)nc1-2	–	?	–	–
COc1ccc(CC(=O)OCC(=O)Nc2ccc(C(=O)Nc3ccc(OC)cc3)cc2)cc1	–	11µM	–	–
COc1cccc(CNC(=O)CCc2c(C)nn(-c3ccc(N4CCCC4)nn3)c2C)c1	–	·	·	·
COc1ccc(N=C2NC(=O)CS2)c([N+](=O)[O-])c1	–	–	–	26.7µM
CN(C)c1ccc(/C=C2\C=Nc3ccccc32)cc1	·	–	·	·
CC1CN(c2ccc(Cl)cc2[N+](=O)[O-])CCN1S(C)(=O)=O (stereo not given)	–	–	–	30µM
CCc1cccc(NC(=O)CSc2nnc(-c3cc4occc4n3C)n2-c2ccccc2C)c1	–	·	·	·
COc1cc2c(NC3CCN(C)CC3)nc(N3CCCN(C)CC3)nc2cc1OCC1CCCCN1 (stereo not given)	·	–	·	·
